Activity calls are given as the source filed them.
What was measured:
[1] = E. coli DRC41 culture turbidity changes, primary screen, E. coli filamentation inducer project, strain DRC41, OD650, 48 h (AID 1152);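 also: E. coli MC1000 strain DRC41 lacking acrAB efflux pump and sulA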; details: E. coli DRC41 (acrAB sulA), higher = more signal, called active from +8 up or from −8 down
[2] = small-molecule binders of probe aLefty1, primary screen, biochemical, small-molecule microarray, 635/667 nm fluorescence (AID 1153); details: higher = more signal;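 also: score merges spot fluorescence with signal-to-noise ratio from the scanned slide images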
[3] = PSAC antagonists in infected red cells, primary screen, cell-based, P. falciparum Indochina, OD700, 1 h (AID 1154); details: P. falciparum Indochina infected RBC osmotic lysis, higher = more signal, called active from +8 up or from −8 down
[4] = PSAC antagonists in infected red cells, primary screen, cell-based, P. falciparum Indochina, OD700, 2 h (AID 1155);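 also: lysis reports solute entry through the parasite surface anion channel PSAC; channel blockers reduce lysis of infected cells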; details: P. falciparum Indochina infected erythrocytes, osmotic lysis OD700; higher = more signal, called active from +8 up or from −8 down
[5] = osmotic lysis modulators in infected erythrocytes, primary screen, PSAC antagonist project, cell-based, P. falciparum Indochina, OD700, 3 h (AID 1156); details: higher = more signal, called active from +8 up or from −8 down
[6] = PSAC antagonists in infected red cells, primary screen, cell-based, P. falciparum Indochina, OD700, 18 h (AID 1157); details: P. falciparum Indochina infected erythrocytes, osmotic lysis OD700, 18 h; higher = more signal, called active from +8 up or from −8 down
[7] = modulators of S6 phosphorylation in cells, primary screen, cell-based, A549, cytoblot, luminescence, serum-stimulated (AID 1158); details: A549 phospho-S6 cytoblot, 5 h, higher = more signal;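 also: serum-stimulated A549 lung adenocarcinoma cells; signal is phosphorylated S6 detected by cytoblot immunostaining with HRP secondary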
[8] = target: NADPH oxidase 2 (Homo sapiens) (UniProt P04839); experiment: NOX2-dependent H2O2 signal modulators, primary screen, NOX inhibitor project, cell-based, HEK293-NOX2, PMA-stimulated, Amplex Red fluorescence (AID 1159); details: 45 min, higher = more signal, called active from +8 up or from −8 down; also: test concentration not given here
[9] = target: NADPH oxidase 4 (Homo sapiens) (UniProt Q9NPH5); experiment: NOX4-dependent H2O2 signal modulators, primary screen, NOX inhibitor project, cell-based, HEK293-NOX4, tetracycline-induced, Amplex Red fluorescence (AID 1160); details: 45 min, higher = more signal, called active from +8 up or from −8 down
[10] = target: NADPH oxidase 5 (Homo sapiens) (UniProt Q96PH1); experiment: NOX5-dependent H2O2 signal modulators, primary screen, NOX inhibitor project, cell-based, HEK293-NOX5, Amplex Red fluorescence (AID 1161); details: HEK293-NOX5, ionomycin, 45 min, higher = more signal
Sequence of NADPH oxidase 5 (Homo sapiens) (Q96PH1 whole entry, looked up): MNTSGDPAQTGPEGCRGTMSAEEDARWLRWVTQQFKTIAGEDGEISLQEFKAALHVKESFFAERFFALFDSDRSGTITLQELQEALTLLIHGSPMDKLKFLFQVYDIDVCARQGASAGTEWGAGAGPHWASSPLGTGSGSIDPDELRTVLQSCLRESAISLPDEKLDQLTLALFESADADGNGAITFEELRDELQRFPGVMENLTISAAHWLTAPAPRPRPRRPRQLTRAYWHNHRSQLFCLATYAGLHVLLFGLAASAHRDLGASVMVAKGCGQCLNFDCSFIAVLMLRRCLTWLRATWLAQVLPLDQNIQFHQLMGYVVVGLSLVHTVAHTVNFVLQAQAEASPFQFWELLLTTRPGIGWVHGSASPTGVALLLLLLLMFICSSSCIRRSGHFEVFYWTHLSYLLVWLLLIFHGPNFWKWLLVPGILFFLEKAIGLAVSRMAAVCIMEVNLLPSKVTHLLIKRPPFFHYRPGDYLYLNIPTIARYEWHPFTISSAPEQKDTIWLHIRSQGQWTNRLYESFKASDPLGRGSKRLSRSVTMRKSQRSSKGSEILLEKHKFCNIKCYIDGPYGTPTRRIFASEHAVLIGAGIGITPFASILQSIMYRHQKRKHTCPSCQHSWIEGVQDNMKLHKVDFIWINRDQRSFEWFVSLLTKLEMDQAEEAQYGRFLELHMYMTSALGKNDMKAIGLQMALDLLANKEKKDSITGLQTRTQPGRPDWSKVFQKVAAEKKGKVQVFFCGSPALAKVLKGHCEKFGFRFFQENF

Sequence of NADPH oxidase 2 (Homo sapiens) (P04839 whole entry, looked up): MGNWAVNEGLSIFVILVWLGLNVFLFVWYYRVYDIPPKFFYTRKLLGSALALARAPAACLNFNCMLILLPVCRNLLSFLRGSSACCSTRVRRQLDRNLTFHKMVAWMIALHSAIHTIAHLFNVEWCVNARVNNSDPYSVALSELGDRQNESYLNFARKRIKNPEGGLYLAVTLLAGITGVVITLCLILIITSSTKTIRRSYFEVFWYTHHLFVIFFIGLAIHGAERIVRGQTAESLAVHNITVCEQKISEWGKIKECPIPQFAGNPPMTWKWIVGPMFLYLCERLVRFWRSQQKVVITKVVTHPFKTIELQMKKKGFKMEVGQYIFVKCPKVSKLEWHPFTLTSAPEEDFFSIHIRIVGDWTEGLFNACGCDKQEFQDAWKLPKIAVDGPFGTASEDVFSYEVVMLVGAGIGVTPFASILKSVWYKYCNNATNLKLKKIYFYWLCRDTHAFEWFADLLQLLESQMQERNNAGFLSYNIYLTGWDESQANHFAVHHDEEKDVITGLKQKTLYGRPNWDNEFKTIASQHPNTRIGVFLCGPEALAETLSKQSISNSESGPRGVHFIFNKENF
Sequence of NADPH oxidase 4 (Homo sapiens) (Q9NPH5 whole entry, looked up): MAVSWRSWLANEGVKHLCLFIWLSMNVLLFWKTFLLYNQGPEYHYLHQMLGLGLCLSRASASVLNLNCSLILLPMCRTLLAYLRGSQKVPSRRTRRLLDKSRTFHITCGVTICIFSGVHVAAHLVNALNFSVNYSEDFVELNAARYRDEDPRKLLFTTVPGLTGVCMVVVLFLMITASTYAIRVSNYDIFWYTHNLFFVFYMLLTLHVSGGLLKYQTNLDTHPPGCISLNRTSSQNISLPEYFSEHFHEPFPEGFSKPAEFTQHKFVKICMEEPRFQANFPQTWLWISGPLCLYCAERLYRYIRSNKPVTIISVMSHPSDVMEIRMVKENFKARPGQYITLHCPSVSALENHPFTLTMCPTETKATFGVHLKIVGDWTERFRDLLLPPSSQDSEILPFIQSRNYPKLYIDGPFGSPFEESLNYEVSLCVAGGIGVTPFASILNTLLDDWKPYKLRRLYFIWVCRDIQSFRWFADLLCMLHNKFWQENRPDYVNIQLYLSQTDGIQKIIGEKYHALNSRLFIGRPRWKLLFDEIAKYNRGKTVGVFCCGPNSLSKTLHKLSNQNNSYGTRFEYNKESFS

| SMILES | z-score [1] | composite z-score [2] | z-score [3] | z-score [4] | z-score [5] | z-score [6] | z-score [7] | z-score [8] | z-score [9] | z-score [10] |
| --- | --- | --- | --- | --- | --- | --- | --- | --- | --- | --- |
| COc1ccc([Si](C)(C)[C@H]2[C@H](CCn3cc([C@H](O)c4ccccc4)nn3)O[C@@]3(C(=O)N(Cc4ccc(N5C(=O)c6cccc7cccc5c67)cc4)c4ccccc43)[C@@H]2C)cc1 | 0.0759 (inactive) | 0.0091 | 1.97 (inactive) | 0.485 (inactive) | 0.0591 (inactive) | 0.646 (inactive) | 0.243 | 0.892 (inactive) | 0.925 (inactive) | 2.01 |
| C=CCC(OC(C)=O)[C@@H]1[C@@H](N(Cc2cccc3ccccc23)C(=O)c2cccc3ccccc23)c2cc(OCCCO)ccc2N1C(=O)c1ccc(-c2ccccc2)cc1 (stereo not given in full) | -0.929 (inactive) | -0.106 | -0.17 (inactive) | 0.526 (inactive) | 0.0426 (inactive) | 0.361 (inactive) | 0.684 | -0.677 (inactive) | 0.104 (inactive) | -2.47 |
| COc1cc(OC)c(C(O)C2C=CC3C(=O)N(c4ccccc4)C(=O)C3N2Nc2ccccc2)cc1Br (stereo not given) | -0.789 (inactive) | 0.0834 | 20.2 (active) | 5.27 (inactive) | 0.508 (inactive) | 2.03 (inactive) | -0.543 | -1.61 (inactive) | -4.38 (inactive) | -2.38 |
| CN1C(=O)C2C=CC(C(O)C#Cc3ccccc3)N(Nc3ccccc3)C2C1=O (stereo not given) | -0.877 (inactive) | 0.545 | 1.07 (inactive) | 0.783 (inactive) | 0.0989 (inactive) | 1.12 (inactive) | -1.19 | -1.22 (inactive) | -4.71 (inactive) | -1.8 |
| CCOC(=O)C[C@H]1[C@H](OC(=O)c2ccc(C(=O)c3ccccc3)cc2)[C@@H](NC(=O)Cc2ccc(OC)cc2)c2cc(OCCCO)ccc2N1C(=O)c1ccccc1 | -0.915 (inactive) | -0.0762 | 2.41 (inactive) | -0.431 (inactive) | -0.937 (inactive) | 0.384 (inactive) | -0.408 | -1.25 (inactive) | 1.16 (inactive) | 0.303 |
| CN(C)C(=O)C1N=C(c2ccc(OCCCO)cc2)N(c2ccccc2)O1 (stereo not given) | 0.975 (inactive) | 0.0509 | 18.3 (active) | 2.14 (inactive) | 0.0521 (inactive) | 0.325 (inactive) | 0.296 | -4.12 (inactive) | -0.509 (inactive) | -1.12 |
| COc1ccc(C#Cc2ccc3c(c2)[C@]2(C(=O)N3)[C@H](c3ccc(O)cc3)N3[C@H](c4ccccc4)[C@H](c4ccccc4)OC(=O)[C@H]3[C@@H]2C(=O)O)cc1 | 1.09 (inactive) | 0.948 | -1.12 (inactive) | -1.32 (inactive) | -8.12 (active) | -2.53 (inactive) | 2.76 | 0.397 (inactive) | -2.46 (inactive) | 0.00974 |
| O=C1NC(=O)C2C1C=CC(C(O)CCc1ccccc1)N2Nc1ccc(Cl)cc1Cl (stereo not given) | -1.34 (inactive) | -0.0162 | 2.28 (inactive) | 1.31 (inactive) | 0.0675 (inactive) | 1.05 (inactive) | -1.01 | -0.22 (inactive) | -5.55 (inactive) | -0.709 |
| COC(=O)C1=CC(CCCO)=CC(C2CC2)N(C)C=C1C(=O)OC (stereo not given) | 1.22 (inactive) | -0.35 | 0.731 (inactive) | -0.59 (inactive) | 0.482 (inactive) | -1.41 (inactive) | 1.83 | -0.463 (inactive) | -0.122 (inactive) | 0.663 |
| COC(=O)c1c(CC[C@@H](CO)NC(=O)N2CCC[C@H]2Cn2cc(Cc3ccccc3)nn2)oc(C(C)=O)c1C(=O)OC | -0.195 (inactive) | -0.177 | 0.133 (inactive) | 0.258 (inactive) | 0.876 (inactive) | -0.033 (inactive) | 0.567 | -1.79 (inactive) | -0.894 (inactive) | -1.85 |
| OCC1CC(c2ccccc2)=NO1 (stereo not given) | 0.727 (inactive) | 0.0278 | 5.51 (inactive) | 0.623 (inactive) | -0.182 (inactive) | 0.206 (inactive) | 0.137 | -1.17 (inactive) | -0.137 (inactive) | 0.273 |
| CCOC(=O)C[C@H]1[C@H](OC(=O)c2cc3ccccc3oc2=O)[C@@H](NC(=O)c2ccc(-c3ccccc3)cc2)c2cc(OCCCO)ccc2N1C(=O)c1ccc2ccccc2n1 | -0.216 (inactive) | 0.132 | 3.37 (inactive) | 1.07 (inactive) | 0.723 (inactive) | 0.523 (inactive) | -0.577 | 0.858 (inactive) | 0.688 (inactive) | 1.11 |

Reference: PubChem BioAssay
